Data from PubChem BioAssay AID1159580 (chemical genetic matrix, 2015).
Where “and” joins values, the source holds several entries; their conditions need not be identical. Identical values can stand only once. About 2,000 (36%) of roughly 5,500 compounds were called active. Not shown: some 18% with an inconclusive outcome. Cut-off read from the data, not from the text of the source: active = normalized growth mostly below about 0.91 (no sharp cut-off); inconclusive = no clear call, values can overlap the other calls; inactive = mostly above about 0.92. The list shows a part of the results.

Assay: chemical genetic growth profiling, strain panel (AID 1159580);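 note: tested at 20 µM; growth read once vehicle control cultures reached saturation at 30 °C; 1 = growth at the plate median or of vehicle wells; lower values mean less growth of the strain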
Details: S. cerevisiae deletion strains, growth OD

Measured: normalized growth

CC12CCC3C(CC3(C)C)C(C)(CCC1=O)O2 (stereo unspecified)
inactive: locus YAL021C, strain ccr4, hits give low values 1.04 | locus YAL026C, strain drs2, hits give low values 1.01 | locus YAL030W, strain snc1, hits give low values 0.994 | locus YBL061C, strain skt5, hits give low values 0.99 | locus YBR009C, strain hhf1, hits give low values 1.01 | locus YBR021W, strain FUR4, hits give low values 1.01 | locus YBR023C, strain chs3, hits give low values 0.996 | locus YBR171W, strain sec66, hits give low values 0.985 | locus YBR229C, strain ROT2, hits give low values 1.01 | locus YBR231C, strain swc5, hits give low values 0.983 | locus YBR279W, strain paf1, hits give low values 1.02 | locus YCL011C, strain gbp2, hits give low values 1.01 | locus YCL016C, strain dcc1, hits give low values 1.01 | locus YCL029C, strain bik1, hits give low values 1.03 | locus YCL061C, strain MRC1, hits give low values 1.01 | locus YCL069W, strain vba3, hits give low values 1 | locus YCR088W, strain abp1, hits give low values 0.981 | locus YDL005C, strain med2, hits give low values 0.972 | locus YDL035C, strain GPR1, hits give low values 1.01 | locus YDL040C, strain nat1, hits give low values 0.99 | locus YDL074C, strain BRE1, hits give low values 1.07 | locus YDL101C, strain DUN1, hits give low values 1.02 | locus YDL185W, strain tfp1, hits give low values 1.02 | locus YDL192W, strain arf1, hits give low values 1.01 | locus YDR001C, strain nth1, hits give low values 0.986 | locus YDR069C, strain doa4, hits give low values 1.01 | locus YDR101C, strain arx1, hits give low values 0.983 | locus YDR137W, strain rgp1, hits give low values 0.977 | locus YDR159W, strain sac3, hits give low values 0.982 | locus YDR162C, strain NBP2, hits give low values 1.03 | locus YDR195W, strain ref2 0.934 | locus YDR297W, strain sur2, hits give low values 1.01 | locus YDR318W, strain mcm21, hits give low values 1.03 | locus YDR334W, strain swr1, hits give low values 1 | locus YDR335W, strain msn5, hits give low values 1 | locus YDR388W, hits give low values 1.01 | locus YDR392W, strain spt3, hits give low values 0.939 | locus YDR502C, strain sam2, hits give low values 1.04 | locus YEL003W, strain gim4, hits give low values 0.995 | locus YEL037C, strain rad23, hits give low values 1.01 | locus YEL061C, strain CIN8 (second series), hits give low values 0.992 | locus YEL061C, strain CIN8, hits give low values 1.01 | locus YER015W, strain faa2, hits give low values 1 | locus YER016W, strain bim1, hits give low values 0.988 | locus YER110C, hits give low values 1.02 | locus YER111C, strain swi4, hits give low values 0.987 | locus YER155C, strain BEM2 (second series), hits give low values 0.967 | locus YER155C, strain BEM2, hits give low values 1.01 | locus YER167W, strain BCK2, hits give low values 1 | locus YFR010W, strain ubp6, hits give low values 1.01 | locus YGL078C, strain dbp3, hits give low values 1.01 | locus YGL086W, strain mad1, hits give low values 1.01 | locus YGL167C, strain pmr1, hits give low values 0.99 | locus YGL173C, strain kem1, hits give low values 0.999 | locus YGL227W, strain vid30, hits give low values 0.989 | locus YGL240W, strain doc1, hits give low values 0.943 | locus YGL248W, strain PDE1, hits give low values 1.05 | locus YGL253W, strain hxk2, hits give low values 1.02 | locus YGR078C, strain PAC10, hits give low values 1.04 | locus YGR135W, strain pre9, hits give low values 1.05 | locus YGR252W, strain gcn5, hits give low values 1.07 | locus YHR013C, strain ard1, hits give low values 1.01 | locus YHR027C, strain rpn1, hits give low values 0.988 | locus YHR030C, strain SLT2, hits give low values 1.01 and 1.05 | locus YHR079C, strain IRE1 (second series), hits give low values 1.02 | locus YHR079C, strain IRE1, hits give low values 1.03 | locus YHR094C, strain hxt1, hits give low values 1.01 | locus YHR129C, strain ARP1, hits give low values 1.01 | locus YHR142W, strain chs7, hits give low values 1 | locus YHR200W, strain rpn10, hits give low values 1.02 | locus YIL066C, strain RNR3, hits give low values 1.01 | locus YIL073C, strain SPO22, hits give low values 1.08 | locus YIL125W, strain kgd1, hits give low values 1 | locus YIR030C, strain dcg1, hits give low values 1.02 | locus YJL092W, strain hpr5, hits give low values 0.997 | locus YJL095W, strain BCK1 (second series), hits give low values 1.01 | locus YJL095W, strain BCK1, hits give low values 1.06 and 1.04 | locus YJL115W, strain asf1, hits give low values 0.976 | locus YJL129C, strain trk1, hits give low values 0.991 | locus YJL134W, strain LCB3, hits give low values 1.02 | locus YJL154C, strain vps35, hits give low values 0.991 | locus YJL164C, strain tpk1, hits give low values 1.04 | locus YJL166W, strain qcr8, hits give low values 0.984 | locus YJL168C, strain set2, hits give low values 1.01 | locus YJL187C, strain SWE1 (second series), hits give low values 1.04 | locus YJL187C, strain SWE1, hits give low values 1
